Measured values taken from PubChem BioAssay AID493005 (National Center for Advancing Translational Sciences (NCATS), 2010).
Screen size: about 340,000 compounds; fewer than 10 were called active. Only a sample is shown. Values without a mark were called inactive. Calls follow the shape of the dose curve; as a rule, active = well fitted inhibition curve with a large enough effect in the main read-out, with a control signal flat (not every such curve was filed as active); inconclusive = small, poorly fitted or top-dose-only effect, or effect the other way, or a change in a side signal; inactive = no such curve, though single readings can be large or run the other way.

target: Tumor susceptibility gene 101 protein (Homo sapiens) (UniProt Q99816); assay: qHTS Assay for Iinhibitors of HIV-1 Budding by Blocking the Interaction of PTAP/TSG101; conditions: Fluorescence polarization, FITC-PTAP peptide / Tsg101 binding; series mostly up to 115 µM; activity change, negative = inhibition: at the top concentration; also: % of control where 0% means no effect
In short: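 Fluorescence anisotropy tracks displacement of a FITC-tagged PTAP peptide (50 nM) from the Tsg101 binding domain (10 uM), following a 20 min room-temperature incubation at pH 7.5.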

Chain of Tumor susceptibility gene 101 protein (Homo sapiens) (Q99816 whole entry, looked up, the tested form may be a part): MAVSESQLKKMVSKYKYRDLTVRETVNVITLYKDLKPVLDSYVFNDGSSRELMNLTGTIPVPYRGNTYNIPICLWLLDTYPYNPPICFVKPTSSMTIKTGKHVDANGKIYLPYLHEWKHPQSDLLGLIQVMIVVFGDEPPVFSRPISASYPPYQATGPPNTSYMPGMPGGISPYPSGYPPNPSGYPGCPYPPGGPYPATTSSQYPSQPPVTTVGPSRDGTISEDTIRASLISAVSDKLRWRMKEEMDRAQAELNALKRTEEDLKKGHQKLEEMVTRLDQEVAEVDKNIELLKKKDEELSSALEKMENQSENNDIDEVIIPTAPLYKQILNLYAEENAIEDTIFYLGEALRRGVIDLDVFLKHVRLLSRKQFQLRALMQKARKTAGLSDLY

Row | SMILES | activity change, negative = inhibition [%]
1 | CCCc1nc(SCC(=O)Nc2ccccc2OC)c2c(=O)n(C)c(=O)n(C)c2n1 | 0.785
2 | CC(=O)Nc1cccc(NC(=O)CSc2nccn2Cc2ccc(F)cc2)c1 | -2.24
3 | N#Cc1cccc(OC(=O)c2ccc3c(=O)n4c(nc3c2)CCC4)c1 | -3.21
4 | CSc1ccccc1NC(=O)CN(C)CC(=O)Nc1cccc(Br)c1 | 0.804
5 | CN(C)/C(=N\OC(=O)c1ccccc1)c1nonc1N | -1.1
6 | CCOc1ccc(NC(=O)[C@H](C)NC(=O)C2CC(=O)N(c3ccc(OC)cc3)C2)cc1 (some centres not stated) | -2.26
7 | COc1cc(C2NC(=O)NC(c3ccccc3)=C2C(C)=O)c(Br)cc1OCC(N)=O (configuration not stated) | 1.51
8 | Cc1ccc(C(NC(=O)N2CCCC2)C(Cl)(Cl)Cl)cc1F (configuration not stated) | 0.175
9 | CCn1c(CC(=O)Nc2ccccc2C)nnc1SCC(=O)NC1=NCCS1 | 0.499
10 | Cc1cccc(-n2c(Cc3cc(=O)[nH]c(=O)[nH]3)nnc2SC(C)C)c1 | -3.65
11 | Cc1ccccc1C(=O)N1CCC(C(=O)Nc2ccc(S(=O)(=O)N(C)C(C)C)cc2)CC1 | -5.76
12 | Cc1no[n+]([O-])c1COc1ccccc1/C=C1\NC(=S)NC1=O | -1.51
13 | Cc1coc2cc3oc(=O)c(CCC(=O)O)c(C)c3cc12 | -1.58
14 | CC(C)Cc1nnc(N)s1 | 0.822
15 | Cc1ccc2c(c1)N(CC(=O)NCCCN1CCCCC1)C(=O)c1cccnc1O2 | -3.98
16 | CC1CC(C)CN(C(=O)CCNC(=O)Cn2cnc3ccccc3c2=O)C1 (configuration not stated) | -3.52
17 | O=C(Cc1ccc(S(=O)(=O)N2CCOCC2)s1)NCCOc1ccccc1F | -3.13
18 | O=C(COc1ccc2c(c1)CCC2)N1CCN(c2ccc(F)cc2)CC1 | -4.81
19 | CN(C)c1ccc(Nc2c3c4c(cccc4n(C)c2=O)C(=O)c2ccccc2-3)cc1 | -12.6
20 | CC(Cc1cccs1)NC(=O)c1cccc(Cl)c1 (configuration not stated) | -2.64
21 | O=C(Cc1ccc([N+](=O)[O-])cc1)NCCc1ccc2c(c1)OCO2 | 0.815

Row | SMILES | activity change, negative = inhibition [%]
22 | CCC(CC)C(=O)Nc1c2c(nn1-c1ccc(C)cc1)CS(=O)(=O)C2 | -0.386
23 | CCCC1(C(=O)OCC)NC(c2ccc(N(C)C)cc2)C2C(=O)N(c3ccc4c(c3)OCCO4)C(=O)C21 (configuration not stated) | -5.54
24 | COc1cc2c(cc1CNC[C@H]1O[C@@H](n3cnc(C(N)=O)n3)[C@H](O)[C@@H]1O)OCO2 | -0.393
25 | COc1ccc(/C=C/C2=CC(C)(C)NC(=S)N2)c(OC)c1 | -5.34
26 | O=C(NC1CCN(C(=S)Nc2ccc(Cl)cc2)CC1)C1CCCCC1 | -2.49
27 | N#CC1(NC(=O)COC(=O)CSc2ccc(F)cc2)CCCCC1 | -0.309
28 | CC(=O)c1ccc(Cc2ncc(C(F)(F)F)cc2Cl)s1 | -2.94
29 | COc1ccc(-c2cc(C(F)(F)F)n3nc(C(=O)N4CCOCC4)c(Cl)c3n2)cc1 | -1.7
30 | Cc1ccsc1C1C(C#N)=C(N)OC2=C1C(=O)CC(C)C2 (configuration not stated) | -6.04
31 | O=[N+]([O-])c1cccc(S(=O)(=O)N2CCCCCC2)c1 | -4.08
32 | CC(C)c1ccc(S(=O)(=O)N2CCC3(CC2)OCCO3)cc1 | 5
33 | O=C(CN1C(=O)NC2(CCCC2)C1=O)NCC1CCCO1 (configuration not stated) | -0.821
34 | NC(=O)c1ccc(CN2CCC(Cc3ccccc3)CC2)cc1 | -4.25
35 | O=C(N/C(=C\c1ccc(O)cc1)C(=O)N1CCCCC1)c1ccccc1 | -4.56
36 | O=C(O)C1C2C=CC(O2)C1C(=O)NCCc1cccc(Cl)c1 (configuration not stated) | -2.45
37 | CC1=C(C(=O)N(C)C)C(c2ccccc2OC(F)F)NC(=O)N1 (configuration not stated) | -2.19
38 | Cn1c2ccc(F)cc2c2nnc(NN)nc21 | -1.99
39 | CC(C)Oc1ccc(CCc2n[nH]c(=S)n2Cc2ccccc2)cc1 | -8.46
40 | CCc1nnc(NC(=O)CSc2nc3ccccc3c(=O)n2CCCOC)s1 | -4.64
41 | O=C(Nc1ccc(-n2cccn2)cc1)C1CCN(Cc2ccsc2)CC1 | -0.259
42 | CCOC(=O)C1Nc2ccc(C(F)(F)F)cc2C2C=CCC12 (configuration not stated) | -7.44
